SMILES strings stand for the structures. Several values for one entry are separate records, joined by “and”; a condition that tells them apart may be missing. Equal entries are not always repeated. Screen size: about 410,000 compounds; about 18,000 (4.4%) were called active. About 7% were inconclusive and are not listed. No stated cut-off is given here; in the data, active means activity change below about -60%; inconclusive means no clear call, values can overlap the other calls; inactive means above about -39%. The list comes from a sample in which actives are over-represented; it also holds similar structures and randomly drawn compounds. Where a structure was tested more than once in an assay, its records may differ in their call.
On the % scale 0 is the no-effect control and ±100 the full control effect.

This assay in a line: qHTS Assay for inhibitors of the human cytomegalovirus (HCMV). As to conditions: HFF cells, HCMV-luciferase reporter, 72 h; at 57.5 µM; stronger effect = lower value. The procedure, abridged:
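Steps: HFFs plated, 16 h 37C; compounds added; HCMV-luciferase added to MOI 1 PFU/cell; 72 h 37C; OneGlo reagent, 5 min room temperature; luminescence read, normalized to controls.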
Consider `O=C(O)c1c(CNCc2cccc(F)c2)c2ccccc2n1Cc1ccccc1`, for which the activity change, negative = inhibition was 8.63% (inactive). Consider `COc1ccc(N2CCN(C(=O)CSCc3nc(-c4ccccc4Cl)oc3C)CC2)cc1`, for which the activity change, negative = inhibition was -81.2% (active).

Regarding `O=C(c1cncc(Br)c1)N1CCN(c2ccc([N+](=O)[O-])cc2)CC1`, the activity change, negative = inhibition is 25.9% (inactive). Next, `C#CC(C)(CC)NC(=O)Cn1nnc(-c2ccc(OCc3c(F)cccc3Cl)cc2)n1` (centres undefined): -28.3% (inactive); `CC(C)(C)N1C(=O)c2c(C(=O)OCc3ccccc3)[nH]c(-c3ccccc3)c2C1=O`: -12.2% (inactive); `CN(C)C(CNC(=O)c1cc(Br)c(Br)s1)c1ccco1` (centres undefined): -67.9% (active). With `CCOc1cc(CNC(=O)c2sc3ncnc(N(C)C4CCCCC4)c3c2C)ccc1OC` the figure was -22.8% (inactive). Next, `CCOc1ccc(NC(=O)c2cnn(-c3ccccc3)c2-n2cccc2)cc1`: -19.9% (inactive); `Cc1[nH]c2ccccc2c1C(=O)CN1CC(C)CC(C)C1` (centres undefined): 9.64% (inactive).

Take `COc1ccc(S(=O)(=O)N2CCC(C(=O)N3CCCC3)CC2)cc1C`: the activity change, negative = inhibition was 1.95% (inactive).

Consider `CCOCCCNC(=O)c1c(NC(=O)c2nc(SC)ncc2Cl)sc2c1CCCC2`, for which the activity change, negative = inhibition was 47.5% (inactive). With `CCc1nnc(NC(=O)CSc2nnc(COc3ccc(C#N)cc3)n2-c2ccccc2)s1` the figure was 42.5% (inactive). With `Cc1ccccc1CNC(=O)c1ccc(NC(=O)N2CCCCc3ccccc32)cc1` the figure was -4.65% (inactive); with `CCOC(=O)c1ccc(N2C(=O)c3[nH]nc(-c4ccccc4)c3C2c2ccc(C(C)C)cc2)cc1` (centres undefined), -27.7% (inactive); with `Cc1c(NS(=O)(=O)c2cccc(C(=O)Nc3ccc(SC(F)F)cc3)c2)c(=O)n(-c2ccccc2)n1C`, -2.26% (inactive). With `Cc1ccc(C2NC(C(=O)O)CS2)cc1` (centres undefined) the figure was -64.5% (active); with `O=C(NNC(=S)NC(=O)c1cn(-c2ccccc2)nc1-c1ccccc1)c1ccncc1`, 21.1% (inactive). Consider `CC1(C)CC(N2CCN(C(c3ccccc3)c3ccccc3)CC2)=CC(=[N+]2CCCCC2)C1`, for which the activity change, negative = inhibition is -98.5% (active).

For the compound `O=C(CNC(=O)c1ccco1)NNC(=O)c1ccc(Br)cc1`, the activity change, negative = inhibition was -4.75% (inactive). With `COc1ccccc1-c1nnc(C2CCN(C(=O)c3ccc(Cl)cc3)CC2)o1` the figure was -8.12% (inactive); with `Cn1c(N)c(C(=O)COC(=O)c2cnc(Cl)c(Cl)c2)c(=O)n(C)c1=O`, -99.9% (active); with `CCC(Oc1ccccc1C)C(=O)Nc1ccc(S(=O)(=O)Nc2cc(C)on2)cc1` (centres undefined), 4.11% (inactive). With `COc1cc(C(=O)Nc2cc(C(F)(F)F)ccc2-n2cncn2)cc(OC)c1OC` the figure was -20% (inactive); with `Cc1nn(C(C)C(=O)NCCC2=CCCCC2)c(=O)c2nn(-c3ccccc3)c(C)c12` (centres undefined), -28.7% (inactive); with `COc1ccc(C2c3c(oc4ccccc4c3=O)C(=O)N2Cc2ccc3c(c2)OCO3)cc1` (centres undefined), -4.99% (inactive). With `O=C1N=C(N2CCOCC2)S/C1=C\C=C/c1ccccc1` the figure was -102% (active); with `CCS(=O)(=O)N1CCC(n2c(C)nc3cccnc32)CC1`, -0.684% (inactive). In the case of `Cn1c(/C(C#N)=C2/CCCCCN2)nc2ccccc21`, the activity change, negative = inhibition was -40% (inactive). Next, `CCOc1ccc(CCN2C(=O)C(=O)N([C@@H](Cc3ccc(O)cc3)CN3CCC[C@H]3CN3C(=O)C(=O)NC[C@@H]3CC(C)C)C[C@@H]2Cc2ccccc2)cc1`: -26.1% (inactive). On to `Cc1ccc(/C=N/NC(=O)C2=NNC(c3ccccc3)(c3ccccc3)C2)c(O)c1`, for which the activity change, negative = inhibition is -93.6% (active). Next, `CCOc1ccc2c(c1)C(c1ccc(C)cc1)=NNC(c1ccc(C)cc1)=N2`: 9.03% (inactive); `CCOc1cccc(NC(=O)c2ccc(F)c(S(=O)(=O)N(CC)c3cccc(C)c3)c2)c1`: -33.3% (inactive); `O=C(c1ccc(Br)cc1)N(Cc1cccs1)c1ccc(F)cc1`: -5.5% (inactive). With `CCn1c(CC(=O)Nc2ccc(C)cc2)nnc1SCC(=O)Nc1nc(C)cs1` the figure was 28.7% (inactive).

As to `CCCOC(=O)c1[nH]c2c(c1C)C(=O)CC(c1cccs1)C2` (centres undefined), the activity change, negative = inhibition is -91.4% (active). With `CN(CC(=O)NCc1ccc(Cl)cc1)S(=O)(=O)c1cccs1` the figure was -18.2% (inactive); with `COc1ccc(N2C(=O)CS(=O)(=O)C23C(=O)N(Cc2ccc(C)cc2)c2ccccc23)cc1Cl` (centres undefined), -12.4% (inactive); with `NC(=O)c1ccc(N2CCCC2)nc1`, 9.29% (inactive). Next, `Cc1[nH]c2ccccc2c1C(=O)CN1CCCC(C)C1` (centres undefined): 64% (inactive).

For `CC(C)CCN(C(=O)c1csnn1)C(C(=O)NC1CCCC1)c1ccccc1` (centres undefined), the activity change, negative = inhibition was 19.1% (inactive). As to `CC(=O)Nc1ccc(NC(=O)COc2ccc(S(=O)(=O)NC(C)c3ccccc3)cc2)cc1` (centres undefined), the activity change, negative = inhibition was 28.7% (inactive). On to `CCOC(=O)C1=C(C)NC(C)=C(C(=O)OCC)C1c1ccccn1`, for which the activity change, negative = inhibition was 1.28% (inactive) and -98.9% (active). Consider `CCOC(=O)C1CCCN(S(=O)(=O)c2cc(-c3cc(C)no3)ccc2OC)C1` (centres undefined), for which the activity change, negative = inhibition was -10% (inactive).

`CCOC(=O)c1cc2c(=O)n3ccccc3nc2n(CCCOC)c1=NC(=O)C(C)Oc1ccccc1` (centres undefined): the activity change, negative = inhibition was -1.73% (inactive).

The values are drawn from PubChem BioAssay AID1259415 (National Center for Advancing Translational Sciences (NCATS), 2018).
